# Test results: the supplement of paper PMC6555819
# Tested on: PPARa:RXRa (NR concentration 270 nM, RXRa partner concentration 90 nM)
# Assay: PBM binding z-score (relative to random genomic background probes); higher = stronger binding; sequences stand for … in GC…GCGATTGACAGCGTAGAATGAAGG
# Summary of the method: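 Ligand-free nuclear receptor dimers were bound for 1 h to custom Agilent 4×180K protein-binding microarrays. Detection used antibodies against each partner (one per run). Binding z-scores rest on regression-normalized fluorescence, with random background probes as the reference.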
row,Sequence,PBM binding z-score
1,TCATATAGGCAAAAGGTGAAAGTCGGTGTGGTAA,4.76
2,ATATGTAGGTTAGCTGGGGTCATTCAGACTAGGC,5.13
3,GCAACGAGGGCAAAGTTGATAGCATCTGTCGACG,3.7
4,CCTTACGGGTCGCTCCAGGTTATAGCATCGGAGT,1.24
5,ATGTCTAGGTAAGACTCAGTTCAGTGAAGAACGC,-0.0837
6,GATTCAGGGTCAAGGCCAGAGTACGCGTATTGAT,6.12
7,CGTCAAAGCTCAAGGTAACGTAACAGAAAGCAGC,-0.0672
8,CCTATTAGTTGACCACAAGGGCAACCGAAGCTCG,0.698
9,ATATGTAGCTTAGCTGGGGTCATTCAGACTAGGC,4.15
10,CTACCAAGGTGAACAAGCTCGTTGATTACTATTC,0.984
11,CTCGAAAGGTCGTGCTCAGGTGACTATACCAAAC,4.97
12,CGAACTAGGTCAAGAACAGTGAATCTCCGCACGC,4.39
13,ACTATTAGGTGACTTAGGGCAACCGATACGACGC,1.27
14,TAGCCTAGGTCAAGGGCCAGTATACCACGCGAAC,3.87
15,ACTTACGGGTCAACGAGGTTATTGCACGCGTATA,5.64
16,CGTCAAAGTTCAAGGTAACGTTACAGAAAGCAGC,4.78
17,CAATCTAGGTCACCGGAAGGTCAAAGTCCGCATG,6.32
18,CCGAGTGGGGCAAAGGTTACCATACTCAGTACGA,5.65
19,AATAGAGGGTCACTAGGCCAGAGTAGGTACGAAT,4.99
20,ACCTCTAGGTAACCAAGTTCAGTGAATGCCGAAC,0.625

row,Sequence,PBM binding z-score
1,CGTCAAAGTTCAAGGTAACGTGACAGAAAGCAGC,4.34
2,TCTCGGAGGACACGAAGGTCAGAGCTTTCCAGAG,1.98
3,CGAACTAGGTCACTGACAGGACAGTGAATAGTAA,4.7
4,CATACAGGGTCAGCTAGGCCCGAGTAGGGACGGC,4.15
5,AGAATGAGGTTACCAAAGCTCAGGGAAACGCTTG,3.46
6,ATCTCTAGGTAAAGTTCAGTGACAGATCGATAGA,2.36
7,TCGGGTAGGTTACCAATGGGGCATTCAGCTTTCT,1.22
8,TAGCCTAGGTCATTCAGGGGCCAGTAGAGAAAGC,3.64
9,ATCGAAAGGTCTTGAGGTGAGTATACAGAAAGGC,1.68
10,AGGATGAGGTTAAGATCAGGGAAACAGAATACAT,3.06
11,CCTCGGAGGACAACAGGAGGGCAGAGCTGCCAGA,-0.724
12,TCTGCTAGCTCAGTTGGTCAGCTAACGAGCTGCC,-0.45
13,TCTAGTTGGTCAGAGGTCACACACTCGAAATGCG,5.55
14,GCATATAAGTAATACAAGGTGAAAGTCCGATTGT,0.85
15,TTAGCAAGGTGAAAGGTCGTTGATGCACGCCTTG,5.24
16,AGCCAAAGTTCAGGACGAGGTAACGTAAAGCACG,3.22
17,AGAACGAGGGCATGCTGAGTTGATAGCAGAGTAG,1.12
18,ACTATTAATTGAGACGAGGGCAACCGATAGGTTG,0.542
19,CTCGAATGGTCGGTTGAGGTGAGTATACGGATAA,-0.259
20,GCGACTGGGGCAAAGCAGGTTACCATAAGGTTGG,1.15
